MCF10A rereplic: DNA re-replication induction in MCF 10a cells. MCF 10A DNA re-replication, Hoechst nuclear intensity, 48 h. Potency, µM (doses to about 46.1 µM), inactives show at the highest dose activity, positive = re-replication, hits mostly activators. AID 624296. 350,000 compounds, 2.9% hits; further: % of control where 0% means no effect; nearly all actives have a fitted effect of over 50% in size
HT1080NT lethal: kills 2HG-producing HT-1080-NT fibrosarcoma cells | HT-1080-NT fibrosarcoma viability, CellTiter-Glo ATP luminescence, 48 h | Potency, µM (top dose mostly 46.1 µM), inactives show at the top dose activity, negative = less viability, hits mostly cytotoxic | 360,000 compounds, 1.6% hits | AID 686970;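 further: NT is the 2HG producing partner of a matched IDH1 knockdown line; 0% = DMSO-treated cells and -100% = media-only wells without cells; nearly all actives have a fitted effect of over 55% in size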
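HT-1080-NT; 750 cells/well; 5% FBS RPMI; 48 h compound, 37 degrees C; CellTiter-Glo luminescence; curve fitting and curve-class assignment.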
KB-3-1 cytotox: KB-3-1 parental cell cytotoxicity. KB-3-1 viability, CellTiter-Glo ATP luminescence, 72 h. Potency, µM (titrated, usually from 46.1 µM), most hits filed as cytotoxic. 400,000 compounds, 1.4% hits. AID 1347075; further: on the % scale 0 is the no-effect control and ±100 the full control effect; nearly all actives have a fitted effect of over 60% in size
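Luminescent ATP read-out (CellTiter-Glo) measures survival of drug-naive KB-3-1 cells after 72 h compound exposure at 37 °C. Titration series was screened from lowest to highest concentration, with DMSO vehicle plates as background controls.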
KB-V1 cytotox: KB-V1 MDR subline cytotoxicity; Potency, µM (highest dose often 46.1 µM), actives largely listed as cytotoxic; KB-V1 MDR cells viability, CellTiter-Glo, 72 h; 400,000 compounds, 3.4% hits; further: on the % scale 0 is the no-effect control and ±100 the full control effect; nearly all actives have a fitted effect of over 60% in size
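Following 72 h at 37 degrees C with compound, KB-V1 cell viability was read by CellTiter-Glo luminescence, medium being phenol-red-free DMEM plus 10% FBS; concentration-response parameters came from normalized, curve-fitted qHTS data.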
SW480 rereplic: induces DNA re-replication in SW480 colon adenocarcinoma cells; SW480 DNA re-replication, Hoechst DNA content imaging, 48 h; Potency, µM (highest dose often 46.1 µM), inactives show at the top dose re-replication activation, actives largely listed as activators; 340,000 compounds, 1.8% hits; AID 624297; further: % of control where 0% means no effect; nearly all actives have a fitted effect of over 55% in size
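Quantitative HTS format with DMSO vehicle controls; 48 hr drug incubation at 37 C, then 40 min Hoechst staining and scanning imager measurement at 405 nm excitation.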
HT1080 IDH1KD tx: toxicity to HT-1080 IDH1 knockdown cells (counter line); HT-1080 IDH1 knockdown viability, ATP luminescence, 48 h; 360,000 compounds, 2% hits; Potency, µM (top dose mostly 46.1 µM), inactives show at the top dose activity, negative = toxicity, hits mostly cytotoxic;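 further: 0% = DMSO wells and -100% = cell-free medium wells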
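CellTiter-Glo luminescence after 48 h compound exposure at 37 degrees C of IDH1-knockdown HT-1080 cells in 5% FBS RPMI. %Activity scaled between DMSO wells and cell-free media wells, with curves fitted and assigned curve classes.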
* marks the source's active call; other numbers are inactive results. Hits are enriched below; roughly 8% of the tested compounds scored in any of these assays. The call rests on the fitted dose curve; in most records, active means well fitted curve in the direction sought with a large enough effect; inconclusive means small, poorly fitted or top-dose-only effect, or another doubt; inactive means no such curve, though single readings can be large; an effect the other way counts as inactive or inconclusive. Potency means the concentration at half of the fitted maximal effect.

Results for NC(=O)c1cccc(-c2ccnc3c2CC(C(=O)Nc2ccccc2)O3)c1 (centres undefined) ?
HT1080NT lethal: 10%; KB-3-1 cytotox: inactive; KB-V1 cytotox: inactive; HT1080 IDH1KD tx: 2%

What do the screens show for `Cc1ccccc1NC(=S)NC(NC(=O)COc1ccccc1)C(Cl)(Cl)Cl` (centres undefined)?
MCF10A rereplic: 7%; HT1080NT lethal: -11%; KB-3-1 cytotox: inconclusive; KB-V1 cytotox: inconclusive; SW480 rereplic: 10%; HT1080 IDH1KD tx: -10%

How did Cc1ccnc(SCCn2c(N3CCCCC3)nc3c2c(=O)n(C)c(=O)n3C)n1 do in these assays?
MCF10A rereplic: -1%; HT1080NT lethal: 13%; KB-3-1 cytotox: inactive; KB-V1 cytotox: 18µM*; SW480 rereplic: -10%; HT1080 IDH1KD tx: 10%

What do the screens show for `COc1cccc(/C(O)=C2\C(=O)C(=O)N(c3ccccn3)C2c2cccc(OC)c2OC)c1` (centres undefined)?
MCF10A rereplic: 11%; HT1080NT lethal: 1%; KB-3-1 cytotox: inactive; KB-V1 cytotox: 23µM*; SW480 rereplic: -13%; HT1080 IDH1KD tx: 1%

Results for COc1cc(-c2cnc3c(NC=O)cc(-c4cccc(C(F)(F)F)c4)cn23)cc(OC)c1OC ?
HT1080NT lethal: inconclusive; KB-3-1 cytotox: inconclusive; KB-V1 cytotox: 23µM*; HT1080 IDH1KD tx: inconclusive

What do the screens show for `CCn1nc(C)cc1C(=O)NC1CC(C)(C)Cc2c1cnn2-c1cccc(F)c1` (centres undefined)?
MCF10A rereplic: 11%; HT1080NT lethal: -1%; KB-3-1 cytotox: inactive; KB-V1 cytotox: inconclusive; SW480 rereplic: -1%; HT1080 IDH1KD tx: -10%

What do the screens show for `Cc1ccc(SCC(=O)Nc2nnc(-c3ccco3)o2)cc1`?
MCF10A rereplic: 12%; HT1080NT lethal: -3%; KB-3-1 cytotox: inactive; KB-V1 cytotox: inactive; SW480 rereplic: -5%; HT1080 IDH1KD tx: -9%

Results for COC(=O)CSc1nc2cc3c(cc2cc1C)OCO3 ?
MCF10A rereplic: 3%; HT1080NT lethal: 7%; KB-3-1 cytotox: inactive; KB-V1 cytotox: inactive; SW480 rereplic: -8%; HT1080 IDH1KD tx: 15%

What do the screens show for `Cc1ccccc1C(=O)NCCCCc1ccccc1`?
MCF10A rereplic: 2%; HT1080NT lethal: 1%; KB-3-1 cytotox: inactive; KB-V1 cytotox: inactive; SW480 rereplic: -3%; HT1080 IDH1KD tx: 8%

How did COc1cccc(CNC(=O)c2ccc(Cn3c(SCc4ccccc4)nc4cccnc43)cc2)c1 do in these assays?
KB-3-1 cytotox: inactive; KB-V1 cytotox: inactive

Results for Cc1ccc(CN2[C@H](C)[C@H](c3ccccc3)OCCS2(=O)=O)cc1 ?
KB-3-1 cytotox: 23µM*; KB-V1 cytotox: 16µM*

What do the screens show for `CN(NC(=O)c1cccc(Cl)c1)c1nc(-c2ccccc2)nnc1C(F)(F)F`?
MCF10A rereplic: inconclusive; HT1080NT lethal: -21%; KB-3-1 cytotox: 23µM*; KB-V1 cytotox: inconclusive; SW480 rereplic: inconclusive; HT1080 IDH1KD tx: -25%

Results for CCCCC[C@@H](C)N1C[C@@H](COCc2ccccc2)Oc2cc(N3CC[C@H](N(C)C)C3)ccc2S1(=O)=O ?
HT1080NT lethal: 21µM*; KB-3-1 cytotox: inconclusive; KB-V1 cytotox: inconclusive; HT1080 IDH1KD tx: inconclusive

What do the screens show for `Cc1cc(=O)n2[nH]c(-c3ccc(C(C)(C)C)cc3)cc2n1`?
MCF10A rereplic: inconclusive; HT1080NT lethal: inconclusive; KB-3-1 cytotox: inconclusive; KB-V1 cytotox: 15µM*; SW480 rereplic: 9%; HT1080 IDH1KD tx: inconclusive

How did Cc1ccc(Cn2ncc(C)c2N)o1 do in these assays?
MCF10A rereplic: inconclusive; HT1080NT lethal: 0%; KB-3-1 cytotox: inactive; KB-V1 cytotox: inactive; SW480 rereplic: -22%; HT1080 IDH1KD tx: -42%

What do the screens show for `O=C(Cn1cnc([N+](=O)[O-])n1)N/N=C/c1cccc2ccccc12`?
MCF10A rereplic: -3%; HT1080NT lethal: -1%; KB-3-1 cytotox: inactive; KB-V1 cytotox: inactive; SW480 rereplic: -9%; HT1080 IDH1KD tx: 5%

How did O=C(CSc1nc(-c2cccs2)nc2cc(=O)[nH]n12)Nc1ccccc1Cl do in these assays?
KB-3-1 cytotox: inactive; KB-V1 cytotox: inactive

How did N/C(=N\OC(=O)c1ccc2c(c1)OCO2)c1ccc(Cl)cc1 do in these assays?
MCF10A rereplic: 16µM*; HT1080NT lethal: 7%; KB-3-1 cytotox: inactive; KB-V1 cytotox: inactive; SW480 rereplic: inconclusive; HT1080 IDH1KD tx: inconclusive

How did O=C(c1ccccc1)N1CCN(c2ccc([N+](=O)[O-])c(NCc3cccnc3)c2)CC1 do in these assays?
MCF10A rereplic: 5%; HT1080NT lethal: 0%; KB-3-1 cytotox: inconclusive; KB-V1 cytotox: 2.6µM*; SW480 rereplic: 3%; HT1080 IDH1KD tx: -14%

Results for CCN(CC)S(=O)(=O)c1ccc(N2CCOCC2)c(NC(=O)c2cccc3c(=O)c(C)c(-c4ccccc4)oc23)c1 ?
MCF10A rereplic: 3.7µM*; HT1080NT lethal: -19%; KB-3-1 cytotox: inactive; KB-V1 cytotox: 21µM*; SW480 rereplic: 0%; HT1080 IDH1KD tx: 2%

Results for Cc1cnc(NC(=O)CCc2ccccc2)s1 ?
MCF10A rereplic: 10µM*; HT1080NT lethal: inconclusive; KB-3-1 cytotox: inconclusive; KB-V1 cytotox: inactive; SW480 rereplic: 13µM*; HT1080 IDH1KD tx: inconclusive

What do the screens show for `O=[N+]([O-])c1cc(Cl)c2cccnc2c1O`?
MCF10A rereplic: 2.6µM*; HT1080NT lethal: inconclusive; KB-3-1 cytotox: inconclusive; KB-V1 cytotox: inconclusive; SW480 rereplic: inconclusive; HT1080 IDH1KD tx: inconclusive

Results for COc1ccccc1C(=O)CSc1nnc(-c2ccco2)o1 ?
MCF10A rereplic: -13%; HT1080NT lethal: 11%; KB-3-1 cytotox: inactive; KB-V1 cytotox: inactive; SW480 rereplic: -16%; HT1080 IDH1KD tx: 9%

Results for CC(C)(C)c1ccc(/C=N/OCC(=O)NCc2ccc(F)cc2)cc1 ?
MCF10A rereplic: inconclusive; HT1080NT lethal: inconclusive; KB-3-1 cytotox: inactive; KB-V1 cytotox: inconclusive; SW480 rereplic: 21µM*; HT1080 IDH1KD tx: inconclusive

What do the screens show for `COC(=O)c1ccc(NC(=O)c2ccc(NC(=O)C3CCCO3)cc2)cc1` (centres undefined)?
MCF10A rereplic: 1%; HT1080NT lethal: 5%; KB-3-1 cytotox: inactive; KB-V1 cytotox: inactive; SW480 rereplic: -2%; HT1080 IDH1KD tx: 13%
